{"source": "PubChem BioAssay (NCATS)", "key": {"[1]": {"biological_target": "3',5'-cyclic-AMP phosphodiesterase 4B (Homo sapiens) (UniProt Q07343)", "sequence (Q07343 whole entry, looked up)": "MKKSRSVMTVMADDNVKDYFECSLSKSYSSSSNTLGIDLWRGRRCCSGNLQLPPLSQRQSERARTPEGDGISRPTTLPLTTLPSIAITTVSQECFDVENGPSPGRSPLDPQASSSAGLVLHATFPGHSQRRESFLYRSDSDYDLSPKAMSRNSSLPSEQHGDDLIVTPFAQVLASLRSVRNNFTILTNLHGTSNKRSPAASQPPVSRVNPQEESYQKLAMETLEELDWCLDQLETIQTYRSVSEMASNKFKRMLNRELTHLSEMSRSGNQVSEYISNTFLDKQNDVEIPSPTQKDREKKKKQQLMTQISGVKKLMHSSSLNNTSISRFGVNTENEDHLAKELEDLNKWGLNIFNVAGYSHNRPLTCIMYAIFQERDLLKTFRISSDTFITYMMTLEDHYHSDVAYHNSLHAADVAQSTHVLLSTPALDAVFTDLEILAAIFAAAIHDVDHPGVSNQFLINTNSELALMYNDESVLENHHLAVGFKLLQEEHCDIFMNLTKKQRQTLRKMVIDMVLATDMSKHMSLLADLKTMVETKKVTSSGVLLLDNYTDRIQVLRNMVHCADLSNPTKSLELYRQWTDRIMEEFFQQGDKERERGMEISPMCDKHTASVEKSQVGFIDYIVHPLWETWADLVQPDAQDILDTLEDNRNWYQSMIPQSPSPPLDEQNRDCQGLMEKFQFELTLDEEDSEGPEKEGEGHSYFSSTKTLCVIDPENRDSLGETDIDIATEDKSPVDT", "test": "qHTS Assay for Inhibitors of PDE-IV (AID 607; active = well fitted activation curve with a large enough effect in the main read-out, with a control signal flat, not every such curve was filed as active)", "procedure,_shortened": "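Cell-based read-out of cAMP via a modified cyclic nucleotide-gated channel and membrane potential dye (535/590 nm) in HEK293 cells expressing PDE4 endogenously. Compounds tested up to 22.9 uM final; 100 uM RO 20-1724 reference.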"}, "[2]": {"biological_target": "Cytochrome P450 3A4 (Homo sapiens) (UniProt P08684)", "sequence (P08684 whole entry, looked up)": "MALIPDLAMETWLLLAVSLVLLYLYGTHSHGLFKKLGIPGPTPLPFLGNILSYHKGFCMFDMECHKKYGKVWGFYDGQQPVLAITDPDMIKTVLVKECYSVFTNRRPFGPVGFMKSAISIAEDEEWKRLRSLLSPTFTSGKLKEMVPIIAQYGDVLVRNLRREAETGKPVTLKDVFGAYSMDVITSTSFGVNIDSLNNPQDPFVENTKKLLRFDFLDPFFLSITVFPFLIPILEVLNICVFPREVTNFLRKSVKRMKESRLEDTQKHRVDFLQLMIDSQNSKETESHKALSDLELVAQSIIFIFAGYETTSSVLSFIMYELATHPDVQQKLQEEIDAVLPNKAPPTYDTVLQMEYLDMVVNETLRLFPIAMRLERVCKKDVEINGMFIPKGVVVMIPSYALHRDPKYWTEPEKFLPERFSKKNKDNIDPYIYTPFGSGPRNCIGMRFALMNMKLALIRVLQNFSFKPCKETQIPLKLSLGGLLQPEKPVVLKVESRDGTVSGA", "test": "qHTS Assay for Inhibitors and Substrates of Cytochrome P450 3A4 (AID 884); also: nearly all actives have a fitted effect of over 50% in size; also: potency is read from the fitted curve at half-maximal effect", "procedure,_shortened": "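20 nM human CYP3A4 with 25 uM Luciferin-PPXE (at KM) in 200 mM KPO4, preincubated 10 min with compound; NADPH regeneration started a 60 min RT reaction. Luciferin detected by luminescence, normalized to 57 uM ketoconazole as full inhibition.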"}, "[3]": {"test": "Confirmation and Secondary Assay for Modulators of Hemoglobin Beta Chain Splicing at IVS2 654 locus (AID 910);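 also: HeLa cells stably carrying EGFP split by mutant beta-globin IVS2-654 intron; per-well total GFP intensity by laser scanning cytometry after 2-day treatment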", "procedure,_shortened": "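Readout: per-well total peak green fluorescence (488 nm ex, 500–520 nm em) from objects 5–250 µm, reflecting correct splicing of an EGFP-654 reporter. Compounds were applied for 2 days at 37 °C to overnight-plated HeLa EGFP-654 cells; controls were DMSO and 500 nM IVS2-654 PNA.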"}, "[4]": {"biological_target": "Cytochrome P450 2D6 (Homo sapiens) (UniProt P10635)", "sequence (P10635 whole entry, looked up)": "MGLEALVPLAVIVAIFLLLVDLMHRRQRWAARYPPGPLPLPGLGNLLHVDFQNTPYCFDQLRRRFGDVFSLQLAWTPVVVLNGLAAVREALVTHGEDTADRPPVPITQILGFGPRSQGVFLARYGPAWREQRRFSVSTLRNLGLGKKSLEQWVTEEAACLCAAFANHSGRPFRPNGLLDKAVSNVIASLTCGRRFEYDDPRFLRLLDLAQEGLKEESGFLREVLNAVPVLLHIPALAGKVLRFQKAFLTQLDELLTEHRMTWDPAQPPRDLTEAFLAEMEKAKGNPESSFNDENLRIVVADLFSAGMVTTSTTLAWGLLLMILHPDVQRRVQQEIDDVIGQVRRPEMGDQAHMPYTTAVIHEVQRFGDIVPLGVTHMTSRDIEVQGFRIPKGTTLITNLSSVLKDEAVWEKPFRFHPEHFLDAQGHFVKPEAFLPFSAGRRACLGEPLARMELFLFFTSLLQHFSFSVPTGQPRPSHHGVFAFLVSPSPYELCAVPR", "test": "qHTS Assay for Inhibitors and Substrates of Cytochrome P450 2D6 (AID 891); also: nearly all actives have a fitted effect of over 60% in size; also: potency is read from the fitted curve at half-maximal effect;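 as to activity change, negative = inhibition: luciferin methyl ether substrate demethylated by CYP2D6 with NADPH regeneration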", "procedure,_shortened": "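Human CYP2D6 (5 nM) with 30 uM Luciferin-ME EGE (at Km) in 100 mM KPO4, compound preincubated 10 min, then NADPH regeneration system for 60 min at room temperature. Luciferin read by luminescence; normalized to 1.43 uM quinidine.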"}, "[5]": {"test": "Cellular Toxicity (caspase-3) HepG2 (AID 654)", "procedure,_shortened": "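Cells plated 5 hr at 37 °C, compound added, incubated 16 hr at 37 °C. Caspase-Glo 3/7 reagent followed, 20 min at room temperature, then luminescence read. Activation scored as signal increase; AC50 from Hill fit.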"}, "[6]": {"test": "Cellular Toxicity (caspase-3) SHSY5Y (AID 657); also: potency is read from the fitted curve at half-maximal effect", "procedure,_shortened": "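Luminescent Caspase-Glo 3/7 read-out, 1 hr room temperature, follows 16 hours of compound treatment of SH-SY5Y cells at 37 °C. Normalization: DMSO basal, 10 uM staurosporine as 100%; AC50 values from Hill-equation concentration-response fits.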"}, "[7]": {"test": "Cellular Toxicity (caspase-3) BJ (AID 658); also: potency is read from the fitted curve at half-maximal effect", "settings": "Potency: caspase-3 activation", "procedure,_shortened": "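Readout: Caspase-Glo 3/7 luminescence increase in BJ cells after 16 hr treatment at 37 °C. Staurosporine and tamoxifen served as positive controls; AC50 values came from Hill modelling of data normalized to DMSO and 10 uM staurosporine.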"}, "[8]": {"test": "Cellular Toxicity (caspase-3) Hek293 (AID 664)", "settings": "HEK293 caspase-3 activation, DMSO = 0%, 100 µM tamoxifen = 100%; at 92.2 µM (top of the series)", "procedure,_shortened": "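Cells plated, 5 hr at 37 °C; compounds added; 16 hr at 37 °C; Caspase-Glo 3/7 reagent, 20 min RT; luminescence read. Activation expressed relative to DMSO and 100 uM tamoxifen, AC50 by Hill model.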"}, "[9]": {"test": "Cellular Toxicity (caspase-3) NIH 3T3 (AID 666)", "procedure,_shortened": "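Luminescence from aminoluciferin released by caspase-3/7 cleavage of a peptide substrate served as read-out. Mouse fibroblast NIH 3T3 cells were exposed to compounds over a concentration range for 16 hours, and AC50 values came from standard Hill modelling.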"}, "[10]": {"biological_target": "Cytochrome P450 3A4 (Homo sapiens) (UniProt P08684)", "test": "qHTS Assay for Activators of Cytochrome P450 3A4 (AID 885); also: nearly all actives have a fitted effect of over 65% in size; also: potency is read from the fitted curve at half-maximal effect", "procedure,_shortened": "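Signal was normalized against complete inhibition by 57 uM ketoconazole. The reaction used 20nM CYP3A4 with 25uM Luciferin-PPXE, 10-min compound preincubation and a 60-min NADPH-supported step at RT.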"}, "[11]": {"test": "qHTS Assay for Identification of Small Molecule Agonists for Hypoxia Response Element Signaling Pathway (AID 914; active = well fitted activation curve with a large enough effect in the signal ratio, with a control signal flat, not every such curve was filed as active; the % refers to the signal ratio)", "settings": "ME-180 HRE-bla reporter, beta-lactamase ratio, CoCl2, 17 h; hits give high values", "procedure,_shortened": "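Cells were plated overnight, pin-dosed with compound in a titration series, co-stimulated with EC50 CoCl2 and incubated 17 hours at 37 degrees Celsius. CCF4 substrate was then loaded, and AC50 values came from the 460nm/530nm ratio.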"}, "[12]": {"biological_target": "Cytochrome P450 2C9 (Homo sapiens) (UniProt P11712)", "sequence (P11712 whole entry, looked up)": "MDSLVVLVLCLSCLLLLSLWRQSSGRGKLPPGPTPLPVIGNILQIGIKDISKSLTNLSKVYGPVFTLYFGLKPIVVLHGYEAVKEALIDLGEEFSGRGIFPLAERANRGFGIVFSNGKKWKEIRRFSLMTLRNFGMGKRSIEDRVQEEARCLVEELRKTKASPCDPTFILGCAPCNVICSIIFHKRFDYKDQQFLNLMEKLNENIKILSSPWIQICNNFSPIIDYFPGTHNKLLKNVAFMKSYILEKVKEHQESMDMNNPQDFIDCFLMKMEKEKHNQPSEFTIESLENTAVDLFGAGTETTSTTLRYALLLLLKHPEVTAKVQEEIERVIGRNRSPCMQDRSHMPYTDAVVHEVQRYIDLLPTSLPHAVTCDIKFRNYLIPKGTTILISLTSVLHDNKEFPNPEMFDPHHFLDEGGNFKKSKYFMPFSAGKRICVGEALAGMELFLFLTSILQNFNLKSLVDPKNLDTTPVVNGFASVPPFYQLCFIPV", "test": "qHTS Assay for Inhibitors and Substrates of Cytochrome P450 2C9 (AID 883); also: nearly all actives have a fitted effect of over 60% in size; also: potency is read from the fitted curve at half-maximal effect", "procedure,_shortened": "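Turnover of Luciferin-H (100uM, KM) by 10nM human CYP2C9 was measured over 60 min at 37C with NADPH regeneration; inhibitors and some substrates reduce luminescence. Data normalized to sulphaphenazole 57uM.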"}, "[13]": {"biological_target": "Guanine nucleotide-binding protein G(i) subunit alpha-1 (Homo sapiens) (UniProt P63096)", "sequence (P63096 whole entry, looked up)": "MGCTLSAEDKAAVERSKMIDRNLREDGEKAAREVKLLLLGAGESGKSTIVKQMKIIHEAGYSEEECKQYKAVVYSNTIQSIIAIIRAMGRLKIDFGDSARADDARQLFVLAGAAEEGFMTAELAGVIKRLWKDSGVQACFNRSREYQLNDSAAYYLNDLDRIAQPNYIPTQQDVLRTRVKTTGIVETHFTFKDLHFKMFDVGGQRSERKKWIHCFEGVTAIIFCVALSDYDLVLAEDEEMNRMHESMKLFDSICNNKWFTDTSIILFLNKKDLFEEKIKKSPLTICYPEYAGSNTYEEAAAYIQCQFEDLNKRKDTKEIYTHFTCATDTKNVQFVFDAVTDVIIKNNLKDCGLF", "test": "qHTS Assay for Inhibitors of RGS12 GoLoco Motif Activity (Green Fluorophore) (AID 879);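 also: negative values mean loss of peptide binding seen as reduced polarization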", "procedure,_shortened": "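Fluorescence polarization assay: 50 nM Gαi1 with 10 nM FITC-labeled RGS12 GoLoco peptide in 10 mM Tris pH 7.5, 150 mM NaCl, 0.1 mM GDP, 0.05% NP40, 10 min at room temperature with compound.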"}}, "note": "Values without a mark were called inactive. Results filed as inconclusive are left out. A call without a number means that no potency is given here. The source made the active and inactive calls. Unless noted, calls follow the shape of the dose curve; as a rule, active = well fitted curve in the direction sought with a large enough effect; inconclusive = small, poorly fitted or top-dose-only effect, or another doubt; inactive = no such curve, though single readings can be large; an effect the other way counts as inactive or inconclusive.", "data": [{"smiles": "CN1C(=O)OC(C)(C)C1=O", "values": [{"measurement": "outcome", "setting": "[1]", "result": "inactive"}]}, {"smiles": "CC(=O)Nc1ccc(OC(=O)c2ccccc2O)cc1", "values": [{"measurement": "Potency", "setting": "[2]", "result": "inactive"}, {"measurement": "Potency", "setting": "[3]", "result": "inactive"}]}, {"smiles": "CC[C@H]1OC(=O)[C@H](C)[C@@H](O[C@H]2C[C@@](C)(OC)[C@@H](O)[C@H](C)O2)C(C)[C@@H](O[C@@H]2O[C@H](C)C[C@H](N(C)C)[C@@H]2O)[C@](C)(OC)C[C@@H](C)C(=O)[C@H](C)[C@@H](O)[C@]1(C)O", "note": "(stereo partly specified)", "values": [{"measurement": "Potency", "setting": "[3]", "result": "inactive"}]}, {"smiles": "CN1CCc2c(c3ccccc3n2Cc2ccccc2)C1", "values": [{"measurement": "Potency", "setting": "[4]", "result": "3.16 µM (active)"}, {"measurement": "Potency", "setting": "[3]", "result": "inactive"}]}, {"smiles": "C=C1C(CCl)(CCl)C2(Cl)C(Cl)C(Cl)C1(Cl)C2(Cl)Cl", "note": "(stereo unspecified)", "values": [{"measurement": "outcome", "setting": "[5]", "result": "inactive"}, {"measurement": "Potency", "setting": "[6]", "result": "39.8 µM (active)"}, {"measurement": "Potency", "setting": "[7]", "result": "63.1 µM (active)"}, {"measurement": "caspase-3 activation", "setting": "[8]", "result": "252% (active)"}, {"measurement": "outcome", "setting": "[9]", "result": "inactive"}, {"measurement": "Potency", "setting": "[2]", "result": "5.01 µM (active)"}, {"measurement": "Potency", "setting": "[10]", "result": "inactive"}]}, {"smiles": "CCCCC[C@H](O)/C=C/[C@H]1[C@H](O)CC(=O)[C@@H]1C/C=C\\CCCC(=O)O", "values": [{"measurement": "Potency", "setting": "[2]", "result": "inactive"}]}, {"smiles": "O=C(O)CCC(=O)c1ccc(-c2ccccc2)cc1", "values": [{"measurement": "outcome", "setting": "[1]", "result": "inactive"}, {"measurement": "Potency", "setting": "[3]", "result": "inactive"}]}, {"smiles": "N[C@H](CC(=O)O)C(=O)O", "values": [{"measurement": "outcome", "setting": "[1]", "result": "inactive"}]}, {"smiles": "CC1(C)S[C@@H]2[C@H](NC(=O)C3(N)CCCCC3)C(=O)N2[C@H]1C(=O)O", "values": [{"measurement": "outcome", "setting": "[1]", "result": "inactive"}]}, {"smiles": "O=C(O)[C@H]1CN(C/C=C/P(=O)(O)O)CCN1", "values": [{"measurement": "Potency", "setting": "[2]", "result": "inactive"}]}, {"smiles": "COc1cc(S(C)=O)ccc1-c1nc2ncccc2[nH]1", "note": "(stereo unspecified)", "values": [{"measurement": "outcome", "setting": "[1]", "result": "inactive"}, {"measurement": "Potency", "setting": "[2]", "result": "inactive"}, {"measurement": "Potency", "setting": "[3]", "result": "inactive"}]}, {"smiles": "Cc1cccc(C)c1NC(=O)C1CCCCN1C", "note": "(stereo unspecified)", "values": [{"measurement": "Potency", "setting": "[10]", "result": "inactive"}, {"measurement": "Potency", "setting": "[3]", "result": "inactive"}, {"measurement": "activation", "setting": "[11]", "result": 5.97, "unit": "%"}]}, {"smiles": "O=C(O)Cc1nn(Cc2ccc(Br)cc2F)c(=O)c2ccccc12", "values": [{"measurement": "Potency", "setting": "[12]", "result": "inactive"}]}, {"smiles": "CC(=O)[C@H]1CC[C@H]2[C@@H]3C=CC4=CC(=O)CC[C@@]4(C)[C@H]3CC[C@]12C", "values": [{"measurement": "outcome", "setting": "[1]", "result": "inactive"}, {"measurement": "Potency", "setting": "[2]", "result": "inactive"}, {"measurement": "Potency", "setting": "[10]", "result": "7.94 µM (active)"}]}, {"smiles": "N#Cc1ccc2c(c1)N(CCCN1CCC(O)CC1)c1ccccc1S2", "values": [{"measurement": "Potency", "setting": "[2]", "result": "inactive"}, {"measurement": "Potency", "setting": "[3]", "result": "inactive"}]}, {"smiles": "Cc1c(O)c(=O)ccn1C", "values": [{"measurement": "activity change, negative = inhibition", "setting": "[2]", "result": "-11.6% [at 11.4 µM]"}, {"measurement": "Potency", "setting": "[4]", "result": "inactive"}]}, {"smiles": "CC(=O)Oc1cccc2c1C(=O)c1c(OC(C)=O)cc(C(=O)O)cc1C2=O", "values": [{"measurement": "Potency", "setting": "[2]", "result": "inactive"}, {"measurement": "Potency", "setting": "[3]", "result": "inactive"}]}, {"smiles": "NCC(O)CC(=O)O", "note": "(stereo unspecified)", "values": [{"measurement": "Potency", "setting": "[2]", "result": "inactive"}, {"measurement": "Potency", "setting": "[3]", "result": "inactive"}]}, {"smiles": "CC(=O)Oc1cccc(C(=O)O)c1OC(C)=O", "values": [{"measurement": "Potency", "setting": "[2]", "result": "inactive"}, {"measurement": "Potency", "setting": "[3]", "result": "inactive"}]}, {"smiles": "CC(=O)N=c1sc(S(N)(=O)=O)nn1C", "values": [{"measurement": "outcome", "setting": "[1]", "result": "inactive"}, {"measurement": "Potency", "setting": "[2]", "result": "inactive"}, {"measurement": "Potency", "setting": "[3]", "result": "inactive"}]}, {"smiles": "CC(C)c1nc(N(C)S(C)(=O)=O)nc(-c2ccc(F)cc2)c1/C=C/C(O)CC(O)CC(=O)O", "note": "(stereo unspecified)", "values": [{"measurement": "Potency", "setting": "[10]", "result": "inactive"}, {"measurement": "Potency", "setting": "[3]", "result": "inactive"}]}, {"smiles": "O=C(O)[C@H]1C(=CCO)O[C@H]2CC(=O)N12", "values": [{"measurement": "Potency", "setting": "[2]", "result": "inactive"}, {"measurement": "Potency", "setting": "[3]", "result": "inactive"}]}, {"smiles": "O=C(O)Cc1cc(I)c(Oc2ccc(O)c(I)c2)c(I)c1", "values": [{"measurement": "outcome", "setting": "[1]", "result": "inactive"}, {"measurement": "Potency", "setting": "[12]", "result": "5.01 µM (active)"}]}, {"smiles": "Cc1cc(C)c(NC(=O)C[C@H](CC(=O)O)c2cccc3ccccc23)c(C(=O)N2CCC3(CCCC3)CC2)c1", "values": [{"measurement": "outcome", "setting": "[1]", "result": "inactive"}, {"measurement": "outcome", "setting": "[13]", "result": "inactive"}, {"measurement": "Potency", "setting": "[10]", "result": "inactive"}]}, {"smiles": "C[C@@](Cc1ccc(O)c(O)c1)(NN)C(=O)O", "values": [{"measurement": "outcome", "setting": "[13]", "result": "inactive"}, {"measurement": "Potency", "setting": "[10]", "result": "inactive"}]}, {"smiles": "CC1CCC(NC(=O)N(CCCl)N=O)CC1", "note": "(stereo unspecified)", "values": [{"measurement": "Potency", "setting": "[2]", "result": "inactive"}, {"measurement": "Potency", "setting": "[3]", "result": "inactive"}]}, {"smiles": "CCSc1ccc2c(c1)N(CCCN1CCN(C)CC1)c1ccccc1S2", "values": [{"measurement": "outcome", "setting": "[1]", "result": "inactive"}, {"measurement": "Potency", "setting": "[10]", "result": "inactive"}, {"measurement": "Potency", "setting": "[4]", "result": "2.51 µM (active)"}]}, {"smiles": "CCOC(=O)C1=C(COCCN)NC(C)=C(C(=O)OC)C1c1ccccc1Cl", "note": "(stereo unspecified)", "values": [{"measurement": "Potency", "setting": "[3]", "result": "inactive"}]}, {"smiles": "CCCc1nc(C(C)(C)O)c(C(=O)OCc2oc(=O)oc2C)n1Cc1ccc(-c2ccccc2-c2nn[nH]n2)cc1", "values": [{"measurement": "Potency", "setting": "[10]", "result": "inactive"}, {"measurement": "Potency", "setting": "[3]", "result": "inactive"}]}]}
